Consider ten molecules from PubChem BioAssay (NCI).

This is part of a sample that, as a whole, favours compounds with a hit. Of some 83,000 tested, about 20% had one in any assay.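 For each line, cells grew in 96-well plates with the test compound present at a single concentration for 48 hours.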 Values without a mark were called inactive. Active and inactive are the calls of the source. Rule for the calls: active = growth percent below 10; inactive = the rest.

Test systems include RPMI-8226 leukemia; OVCAR-5 ovarian; OVCAR-4 ovarian; SK-OV-3 ovarian; IGROV1 ovarian; OVCAR-3 ovarian; HS 578T breast; NCI/ADR-RES ovarian; T-47D breast; MDA-MB-435 melanoma; SW-620 colon; MCF7 breast; HCT-116 colon; KM12 colon; BT-549 breast; HCC-2998 colon; OVCAR-8 ovarian.
Holding throughout (assay): NCI-60 one-dose screen, 48 h (100 = growth as untreated, 0 = no growth, -100 = all killed)
Settings in all cases: 10 µM unless noted

Consider `Cc1ccc(C(C)C)cc1NC(=O)Nc1ccc([N+](=O)[O-])cc1`, for which the growth in the experiment on RPMI-8226 leukemia is -61.9% (active); in the experiment on OVCAR-5 ovarian, 26.8%; in the experiment with OVCAR-4 ovarian, 28.2%; in the experiment with SK-OV-3 ovarian it was 7.01% (active); in the experiment with IGROV1 ovarian, 6.68% (active); in the experiment on OVCAR-3 ovarian, -21.9% (active). Besides, the growth with HS 578T breast is 14.7%; in the experiment on NCI/ADR-RES ovarian it was -10.7% (active); with T-47D breast it was 0.428% (active); in the experiment with MDA-MB-435 melanoma, 11%; in the experiment with SW-620 colon, 10.5%; in the experiment on MCF7 breast, -10.2% (active). In addition, the figures for the growth with HCT-116 colon and in the experiment on KM12 colon were -23.2% (active) and 2.72% (active), respectively.
For the molecule `CCCCC(C#N)C(N)=O` (stereo unspecified), the growth in the experiment on RPMI-8226 leukemia is 102%; in the experiment on OVCAR-5 ovarian, 106%; in the experiment on OVCAR-4 ovarian it was 107%; with SK-OV-3 ovarian, 98.1%; in the experiment with IGROV1 ovarian, 113%; in the experiment with OVCAR-3 ovarian, 108%. For the same molecule, the growth is 101% with HS 578T breast; 105% with NCI/ADR-RES ovarian; 100% in the experiment on T-47D breast; 114% in the experiment on BT-549 breast; 114% in the experiment on MDA-MB-435 melanoma; 111% in the experiment on SW-620 colon. The growth in the experiment with HCT-116 colon was 98.4%; with HCC-2998 colon, 104%; in the experiment with KM12 colon, 119%.
For the molecule `COc1cc(C2NC(c3ccc(Cl)cc3)C(C)/C(=N/NC(N)=S)C2C)cc(OC)c1OC` (stereo unspecified), the growth in the experiment on RPMI-8226 leukemia was 74.2%; with OVCAR-5 ovarian, 98%; in the experiment with OVCAR-4 ovarian, 87%; in the experiment with SK-OV-3 ovarian, 101%; in the experiment with IGROV1 ovarian, 89.7%; in the experiment with OVCAR-3 ovarian, 98.6%. In addition, the growth in the experiment with HS 578T breast was 98.1%; with NCI/ADR-RES ovarian it was 94.1%; in the experiment on T-47D breast, 82.7%; with BT-549 breast it was 111%; with MDA-MB-435 melanoma it was 107%; with SW-620 colon, 106%. Further, the growth in the experiment on MCF7 breast is 90.3%; with HCT-116 colon, 73.1%; in the experiment with HCC-2998 colon, 126%; in the experiment on KM12 colon, 88.6%.
Turning to `COc1ccc2c3c(c(OCCCN(C)C)nc2c1)-c1ccc(Cl)cc1C3=O`, the growth was -17.3% (active) in the experiment with RPMI-8226 leukemia; -43.3% (active) with OVCAR-5 ovarian; -8.75% (active) with OVCAR-4 ovarian; 55.5% with SK-OV-3 ovarian; 30.8% in the experiment on IGROV1 ovarian; -46.4% (active) in the experiment with OVCAR-3 ovarian. The growth was 68.7% in the experiment on HS 578T breast; 7.12% (active) in the experiment on NCI/ADR-RES ovarian; 72.7% in the experiment on T-47D breast; 92.5% in the experiment on BT-549 breast; -7.72% (active) in the experiment with MDA-MB-435 melanoma; -78.7% (active) with SW-620 colon. Besides, the growth was -82.3% (active) with MCF7 breast, -90.9% (active) in the experiment with HCT-116 colon, -95.2% (active) in the experiment with HCC-2998 colon and -32.2% (active) in the experiment with KM12 colon.
Take `COc1cc(C2=NN(C(C)=O)C(c3ccc(OC(C)=O)cc3OC(C)=O)O2)c(OC(C)=O)c2ccccc12` (stereo unspecified): the growth in the experiment with RPMI-8226 leukemia was 8.23% (active); with OVCAR-5 ovarian, 54%; in the experiment on OVCAR-4 ovarian, 21.1%; in the experiment on SK-OV-3 ovarian, 20.1%; with IGROV1 ovarian it was 21.7%; in the experiment on OVCAR-3 ovarian it was 20.5%. Moreover, the growth is 56.7% in the experiment with HS 578T breast; 11.7% in the experiment with NCI/ADR-RES ovarian; 11.3% in the experiment on T-47D breast; 23.8% with BT-549 breast; 28.8% in the experiment with MDA-MB-435 melanoma; 30.9% in the experiment with SW-620 colon. The growth was 14.1% in the experiment with MCF7 breast, 14.4% with HCT-116 colon and 22.3% with KM12 colon.
`COc1cc(/C=C/C(=O)Nc2ccc3c(c2)/C(=C\c2cccn2C)C(=O)N3)cc(OC)c1OC`: the growth with RPMI-8226 leukemia was -17.8% (active); with OVCAR-5 ovarian, 99.5%; with OVCAR-4 ovarian, 50.3%; with SK-OV-3 ovarian, 81.5%; with IGROV1 ovarian, 60.4%; with OVCAR-3 ovarian, 41.7%. Moreover, the growth in the experiment with HS 578T breast was 4.35% (active); in the experiment with NCI/ADR-RES ovarian, 84.2%; in the experiment with T-47D breast, 15%; in the experiment on BT-549 breast it was 46.6%; in the experiment with MDA-MB-435 melanoma, 59.9%; with SW-620 colon, 83.1%. Moreover, the values for the growth in the experiment with MCF7 breast, in the experiment with HCT-116 colon and with KM12 colon were 1.79% (active), 37.3% and 33.8%, respectively.
Consider `Cc1cc(C(C)(C)C)cc(C)c1CC1=NCCN1`, for which the growth with RPMI-8226 leukemia is 114%; in the experiment with OVCAR-8 ovarian it was 107%; with OVCAR-4 ovarian, 117%; in the experiment with SK-OV-3 ovarian it was 124%; in the experiment on IGROV1 ovarian, 108%; in the experiment with OVCAR-3 ovarian, 112%. Moreover, the growth in the experiment with HS 578T breast was 102%; in the experiment with NCI/ADR-RES ovarian it was 101%; in the experiment with MDA-MB-435 melanoma, 100%; in the experiment with SW-620 colon, 108%; with MCF7 breast, 113%; in the experiment on HCT-116 colon, 112%. Further, the figures for the growth with HCC-2998 colon and in the experiment with KM12 colon were 96.4% and 103%, respectively.
With `COc1ccc(-c2c(-c3cc(OC)c(OC)c(OC)c3)noc2N)cc1`, the growth is 10.9% with RPMI-8226 leukemia; 24.9% with OVCAR-8 ovarian; 38.8% with OVCAR-4 ovarian; 20.6% in the experiment on SK-OV-3 ovarian; 22.4% with IGROV1 ovarian; -29.7% (active) in the experiment on OVCAR-3 ovarian. The growth with HS 578T breast is 30%; with T-47D breast, 61.2%; in the experiment on BT-549 breast, 13.2%; with MDA-MB-435 melanoma, -6.19% (active); in the experiment with SW-620 colon it was 21.7%; with MCF7 breast, 17.1%. Moreover, the values for the growth with HCT-116 colon, in the experiment with HCC-2998 colon and with KM12 colon were 8.77% (active), 17.4% and 7.28% (active), respectively.
Turning to `CCCCCCC/C(=N\N=C(N)N)c1ccc(O)cc1`, the growth with RPMI-8226 leukemia is 11%; in the experiment on OVCAR-5 ovarian it was 58.3%; with OVCAR-4 ovarian, 36.2%; in the experiment on SK-OV-3 ovarian it was 46.8%; in the experiment with IGROV1 ovarian, 33.6%; in the experiment on OVCAR-3 ovarian, 35.8%. The growth with HS 578T breast was 57.3%; in the experiment on NCI/ADR-RES ovarian, 69.9%; with T-47D breast, -31.6% (active); in the experiment on MDA-MB-435 melanoma, 41.6%; in the experiment on SW-620 colon, 49%; in the experiment on MCF7 breast it was -21.8% (active). For the same molecule, the growth is 18.3% in the experiment with HCT-116 colon, -77% (active) in the experiment with HCC-2998 colon and 48.8% with KM12 colon.
As for `O=C1/C(=C/c2ccc([N+](=O)[O-])s2)Oc2ccc(Br)cc21`, the growth in the experiment with RPMI-8226 leukemia is -6.04% (active); in the experiment with OVCAR-5 ovarian it was -66.8% (active); with OVCAR-4 ovarian, -75.8% (active); with SK-OV-3 ovarian, -34.3% (active); with IGROV1 ovarian, -45.9% (active); with OVCAR-3 ovarian, -65.3% (active). Also, the growth is 16.2% with HS 578T breast; -31.2% (active) in the experiment on NCI/ADR-RES ovarian; -55.7% (active) in the experiment on T-47D breast; -46.2% (active) in the experiment with BT-549 breast; -69.5% (active) in the experiment with MDA-MB-435 melanoma; -63.5% (active) with SW-620 colon. Moreover, the growth with MCF7 breast was -25.2% (active); with HCT-116 colon, -71.5% (active); with HCC-2998 colon it was -79.9% (active); with KM12 colon, -51.3% (active).
